Compound activity (PubChem)
A selection: hits, their analogues and other compounds. The true share with any hit is near 9.6%.
Lmaj promast – Leishmania major promastigote growth inhibition, primary screen. inhibition, % at 10 µM. Leishmania major promastigotes, resazurin fluorescence viability. 200,000 compounds, 9% hits; in the data active means inhibition above about 50%;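 further: promastigotes grown with compound for 44 hours at 28 °C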
Ins promoter up – insulin promoter activators in MIN6 cells, imaging, high-content screening, mouse beta cells; MIN6 insulin promoter-GFP reporter; active compounds read high; z-score at 5 µM; 190,000 compounds, 0.3% hits; AID 1625, 2009;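 active means z-score above 3 at 5 µM with at least 500 cells counted in the well; inconclusive means wells under 500 cells, flagged as cytotoxic or low count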
bCat KO growth – primary screen for growth suppressors in beta-catenin knockout HCT116 cells (colon tumor, human); 140,000 compounds, 1.5% hits; viability, % at 10 µM; HCT116 beta-catenin knockout viability, CellTiter-Glo, 60 h; active compounds read low; AID 818, 2007;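 active means viability at or under a set limit, the compound median less 4 SD, cut at about 6% in these data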;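 further: 0% = Hyamine 1622 control at 20 µM and 100% = untreated cell control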
Autophagy mod – autophagy modulators in MEF cells, primary screen, imaging, high-content, MEF GFP-LC3. MEF GFP-LC3 puncta imaging; test concentration mostly 10 µM. calls only at 10 µM (by protocol). 190,000 compounds, 0.98% hits. AID 463193, 2010;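 active means percentage of spot-positive cells more than 3 SD above its plate mean, without a fluorescence outlier flag or 80% toxicity; inconclusive means no clear call, values can overlap the other calls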;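 further: spot-positive cell cutoff set from DMSO-treated cells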
HCT116 PTEN-null – growth suppression of PTEN-null HCT116, primary screen, cell-based, CellTiter-Glo | HCT116 PTEN-null viability, 60 h; active compounds read low | viability, % at 10 µM | 140,000 compounds, 1.2% hits | AID 827, 2007;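 active means viability at or below a set limit, 4 SD under the median of all tested compounds, cut at about 3.7% in these data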;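 further: PTEN knockout HCT116 line with beta catenin targeted HCT116 as companion control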
Insulin prom inh – inhibitors of insulin promoter-driven GFP, primary screen, imaging, TRM-6 cells (human fetal islet line), eGFP reporter, cell count. inhibition, % at 2 µM. AID 1273, 2008. 130,000 compounds, 0.9% hits. reporter expression induced with tamoxifen;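 active means inhibition above the mean plus 3 SD, with well images judged a real hit on visual review, cut at about 60% in these data, passing the limit was not always enough; inconclusive means inhibition over the cutoff but images rejected on review; inactive means inhibition not above the cutoff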
* = called active by the depositor; i = inactive; u = inconclusive; x = not tested or not shown; + = active, no number.

SMILES | Lmaj promast | Ins promoter up | bCat KO growth | Autophagy mod | HCT116 PTEN-null | Insulin prom inh
COc1ccc(/C=C/CN2CCN(CCc3ccccc3)C(CCO)C2)cc1 (configuration not stated) | 90* | -0.16 | x | i | x | x
CCN(CC)CCOC(=O)c1ccc(NC(=O)/C=C/c2cccs2)cc1 | 69* | -0.12 | 99 | i | 100 | 8
O=C(Nc1ccccc1N1CCCCC1)c1ccc(-c2cccc(Cl)c2)o1 | 9 | -0.21 | 47 | i | 54 | 6
CCN1CCN(c2cc(C)c3cc(NC(=S)N4CCOCC4)ccc3n2)CC1 | 22 | 0.11 | x | i | x | x
CCOC(=O)C1(Cc2cccc(OC)c2)CCN(C/C=C/c2ccccc2)CC1 | 80* | x | x | i | x | x
COc1ccc(C(=O)c2ccc(Cl)c([N+](=O)[O-])c2)cc1 | 80* | 1.2 | 8 | i | 20 | -7
O=C(OC1C2CCC1C1CN(CCc3ccccc3)CC12)c1ccccc1 (configuration not stated) | 51* | -1.6 | 87 | i | 82 | 0
N#Cc1c(N)n(CCNC(=O)c2ccc(Cl)cc2)c2nc3ccccc3nc12 | -3 | 0.25 | 81 | i | 81 | 23
CC(C)n1nc(C(=O)Nc2nc3ccccc3[nH]2)c2ccccc2c1=O | 50 | -0.54 | x | i | x | x
Cc1ccc(-c2c(C(=O)N(C)Cc3ccccc3)oc(=O)c3ccccc23)cc1 | 82* | 0.86 | 73 | i | 70 | -15
CC(=O)Nc1ccc(NC(=O)COC(=O)c2c3c(nc4ccccc24)CCN(Cc2ccccc2)C3)cc1 | -1 | -0.84 | 62 | + | 64 | x
COc1ccc(-c2nnc(SCc3nc4ccccc4s3)n2C(C)C)cc1 | 84* | -0.17 | 83 | i | 81 | -11
CCOc1ccc(-n2cc(C(=O)Nc3cccc(OC)c3)c3cc(OC)c(OC)cc3c2=O)cc1 | 66* | -1.2 | 92 | i | 88 | 35
CCOC(=O)c1c(C2COc3ccccc3O2)csc1N (configuration not stated) | 11 | -0.22 | 74 | i | 77 | 14
CSc1nc(-c2ccc(Cl)cc2)nn1C(=O)c1ccccc1 | -4 | -1.2 | 89 | i | 100 | 79*
CC(C)CC1=NN(C(=O)c2ccco2)C(O)(C(F)(F)F)C1 (configuration not stated) | -3 | -0.97 | x | i | x | x
CCc1ccc2[nH]c(=O)c(CN(CCCN3CCOCC3)C(=O)Nc3cccc(Cl)c3)cc2c1 | 84* | -0.14 | 1.9* | i | 1.9* | x
c1ccc(SCCOCCn2cncn2)cc1 | 1 | x | 104 | i | 89 | 44
CNC(=O)c1ccc(-c2ccc(OC)cc2)s1 | -7 | -0.47 | 89 | i | 91 | -8
COCc1cc(C)nc(N/N=C/c2ccc(Cl)c(Cl)c2)c1C#N | 85* | -0.44 | 101 | i | 109 | -11
CCc1nnc(NC(=O)c2ccc(Cl)c(S(=O)(=O)N3CCc4ccccc4C3)c2)s1 | 52* | -0.32 | 68 | i | 76 | -47
CC(C)c1ccc(-c2nc(N3CCCCCC3)nc3n[nH]c(N)c23)cc1 | 2 | x | 102 | i | 91 | -42
O=C(CCN1CCN(c2ccccc2)CC1)Nc1ccc(Cl)cc1 | -4 | 0.35 | 98 | i | 96 | -46
COC(=O)c1ccccc1NC(=O)Cn1c(SC)c(F)cnc1=O | -1 | 1.1 | 91 | i | 91 | 45
O=C(CSCc1cccc(Cl)c1)Nc1ccccc1-c1ccccc1 | 87* | -1.3 | 75 | i | 78 | -8
SMILES | Lmaj promast | Ins promoter up | bCat KO growth | Autophagy mod | HCT116 PTEN-null | Insulin prom inh
O=C(NC(=S)Nc1ccc(Cl)cc1)c1ccccc1 | x | 0.58 | x | x | x | x
O=C(NC(NNc1ccc([N+](=O)[O-])cc1)(C(F)(F)F)C(F)(F)F)c1ccccc1Cl | -6 | 0.21 | 82 | i | 84 | x
COc1ccc(C)cc1NC(=O)CN1CCN(CC(=O)Nc2ccccc2F)CC1 | 7 | -0.57 | 96 | i | 108 | 38
O=C(Nc1ccc(S(=O)(=O)Nc2ccc(F)cc2)cc1)c1ccc(CN2CCOCC2)cc1 | 98* | 0.17 | x | i | x | x
COC(=O)c1oc2ccccc2c1NC(=O)c1ccccc1O | 20 | -0.27 | x | i | x | x
CCCCC(=O)NC(=S)Nc1cc(C(=O)O)ccc1Cl | -6 | -0.66 | 87 | i | 107 | x
COc1ccc(/C(C)=N/Nc2ccc(C(=O)O)cc2)c(OC)c1 | 53* | 0.75 | 89 | i | 93 | 14
